According to ChEMBL document CHEMBL1961873, “Compounds: GSK PKIS; Assays: Nanosyn kinase panel” (2012):

Tests used:
[1] = target: Serine/threonine-protein kinase MARK2 (Homo sapiens) (UniProt Q7KZI7); settings: at 1 µM
[2] = target: PAS domain-containing serine/threonine-protein kinase (Homo sapiens) (UniProt Q96RG2); settings: at 0.1 µM
[3] = target: PAS domain-containing serine/threonine-protein kinase (Homo sapiens) (UniProt Q96RG2); settings: at 1 µM
[4] = target: Phosphorylase b kinase gamma catalytic chain, skeletal muscle/heart isoform (Homo sapiens) (UniProt Q16816); settings: at 0.1 µM
Phosphorylase b kinase gamma catalytic chain, skeletal muscle/heart isoform (Homo sapiens), sequence (Q16816 whole entry, looked up, canonical isoform): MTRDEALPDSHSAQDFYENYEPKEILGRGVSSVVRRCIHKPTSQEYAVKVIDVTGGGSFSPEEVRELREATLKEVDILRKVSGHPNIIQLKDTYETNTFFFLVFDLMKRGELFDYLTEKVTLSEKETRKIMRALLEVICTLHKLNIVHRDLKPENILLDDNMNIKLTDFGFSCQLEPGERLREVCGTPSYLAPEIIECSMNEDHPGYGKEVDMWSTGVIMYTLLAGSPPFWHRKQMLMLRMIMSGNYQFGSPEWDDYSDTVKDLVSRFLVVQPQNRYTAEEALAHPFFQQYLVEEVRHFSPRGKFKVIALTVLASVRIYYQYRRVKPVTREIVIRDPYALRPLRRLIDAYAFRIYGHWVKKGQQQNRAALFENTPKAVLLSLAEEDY

[5] = target: Phosphorylase b kinase gamma catalytic chain, skeletal muscle/heart isoform (Homo sapiens) (UniProt Q16816); settings: at 1 µM
[6] = target: T1, Phosphorylase b kinase gamma catalytic chain, liver/testis isoform (Homo sapiens) (UniProt P15735); settings: at 0.1 µM
T1 sequence (whole entry): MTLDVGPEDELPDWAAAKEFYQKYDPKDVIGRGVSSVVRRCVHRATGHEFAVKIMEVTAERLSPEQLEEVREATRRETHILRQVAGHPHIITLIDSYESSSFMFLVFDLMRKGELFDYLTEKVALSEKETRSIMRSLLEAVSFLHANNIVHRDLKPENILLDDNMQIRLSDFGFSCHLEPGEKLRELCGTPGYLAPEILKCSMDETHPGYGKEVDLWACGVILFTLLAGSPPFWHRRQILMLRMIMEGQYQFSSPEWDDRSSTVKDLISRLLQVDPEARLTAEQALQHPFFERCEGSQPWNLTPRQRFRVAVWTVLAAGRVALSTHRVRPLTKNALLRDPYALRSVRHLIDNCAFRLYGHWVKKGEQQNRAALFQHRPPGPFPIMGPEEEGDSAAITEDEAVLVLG

[7] = target: T1, Phosphorylase b kinase gamma catalytic chain, liver/testis isoform (Homo sapiens); settings: at 1 µM
[8] = target: Serine/threonine-protein kinase pim-1 (Homo sapiens) (UniProt P11309); settings: at 0.1 µM
Serine/threonine-protein kinase pim-1 (Homo sapiens), sequence (P11309 whole entry, looked up): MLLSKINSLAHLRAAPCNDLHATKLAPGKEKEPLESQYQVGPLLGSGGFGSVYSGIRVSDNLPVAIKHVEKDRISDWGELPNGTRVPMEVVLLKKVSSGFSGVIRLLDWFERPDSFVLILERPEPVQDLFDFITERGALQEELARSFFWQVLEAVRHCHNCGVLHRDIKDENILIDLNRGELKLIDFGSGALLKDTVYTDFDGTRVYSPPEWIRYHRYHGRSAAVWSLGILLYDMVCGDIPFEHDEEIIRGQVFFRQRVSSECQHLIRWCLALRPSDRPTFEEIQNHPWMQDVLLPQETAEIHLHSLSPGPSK

[9] = target: Serine/threonine-protein kinase pim-1 (Homo sapiens) (UniProt P11309); settings: at 1 µM
[10] = target: Serine/threonine-protein kinase pim-2 (Homo sapiens) (UniProt Q9P1W9); settings: at 0.1 µM
Serine/threonine-protein kinase pim-2 (Homo sapiens), sequence (Q9P1W9 whole entry, looked up): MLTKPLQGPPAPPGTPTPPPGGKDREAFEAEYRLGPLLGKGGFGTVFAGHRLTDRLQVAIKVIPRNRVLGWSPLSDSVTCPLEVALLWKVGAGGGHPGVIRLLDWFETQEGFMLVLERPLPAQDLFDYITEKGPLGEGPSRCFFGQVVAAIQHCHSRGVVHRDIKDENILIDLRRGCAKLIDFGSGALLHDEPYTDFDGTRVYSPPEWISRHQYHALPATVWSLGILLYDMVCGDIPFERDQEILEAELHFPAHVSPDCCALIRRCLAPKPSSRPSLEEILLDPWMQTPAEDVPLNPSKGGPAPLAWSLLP

[11] = target: Serine/threonine-protein kinase pim-2 (Homo sapiens) (UniProt Q9P1W9); settings: at 1 µM
[12] = target: Serine/threonine-protein kinase pim-3 (Homo sapiens) (UniProt Q86V86); settings: at 0.1 µM
[13] = target: Serine/threonine-protein kinase pim-3 (Homo sapiens) (UniProt Q86V86); settings: at 1 µM
[14] = target: T2, MAP kinase-activated protein kinase 5 (Homo sapiens) (UniProt Q8IW41); settings: at 0.1 µM
T2 sequence (whole entry): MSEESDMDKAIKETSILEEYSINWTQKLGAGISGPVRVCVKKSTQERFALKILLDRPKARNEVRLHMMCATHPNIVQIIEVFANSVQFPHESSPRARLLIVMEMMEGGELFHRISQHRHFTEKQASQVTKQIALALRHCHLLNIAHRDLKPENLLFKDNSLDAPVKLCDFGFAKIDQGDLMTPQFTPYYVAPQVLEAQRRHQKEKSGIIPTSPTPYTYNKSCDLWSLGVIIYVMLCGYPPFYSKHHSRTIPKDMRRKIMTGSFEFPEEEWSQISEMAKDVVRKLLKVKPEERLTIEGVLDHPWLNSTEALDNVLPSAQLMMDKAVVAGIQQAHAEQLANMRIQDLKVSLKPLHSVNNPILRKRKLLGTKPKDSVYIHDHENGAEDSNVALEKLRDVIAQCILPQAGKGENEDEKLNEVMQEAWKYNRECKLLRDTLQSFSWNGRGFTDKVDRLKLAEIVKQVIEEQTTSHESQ

[15] = target: T2, MAP kinase-activated protein kinase 5 (Homo sapiens); settings: at 1 µM
[16] = target: Serine/threonine-protein kinase SIK1 (Homo sapiens) (UniProt P57059); settings: at 0.1 µM
Serine/threonine-protein kinase SIK1 (Homo sapiens), sequence (P57059 whole entry): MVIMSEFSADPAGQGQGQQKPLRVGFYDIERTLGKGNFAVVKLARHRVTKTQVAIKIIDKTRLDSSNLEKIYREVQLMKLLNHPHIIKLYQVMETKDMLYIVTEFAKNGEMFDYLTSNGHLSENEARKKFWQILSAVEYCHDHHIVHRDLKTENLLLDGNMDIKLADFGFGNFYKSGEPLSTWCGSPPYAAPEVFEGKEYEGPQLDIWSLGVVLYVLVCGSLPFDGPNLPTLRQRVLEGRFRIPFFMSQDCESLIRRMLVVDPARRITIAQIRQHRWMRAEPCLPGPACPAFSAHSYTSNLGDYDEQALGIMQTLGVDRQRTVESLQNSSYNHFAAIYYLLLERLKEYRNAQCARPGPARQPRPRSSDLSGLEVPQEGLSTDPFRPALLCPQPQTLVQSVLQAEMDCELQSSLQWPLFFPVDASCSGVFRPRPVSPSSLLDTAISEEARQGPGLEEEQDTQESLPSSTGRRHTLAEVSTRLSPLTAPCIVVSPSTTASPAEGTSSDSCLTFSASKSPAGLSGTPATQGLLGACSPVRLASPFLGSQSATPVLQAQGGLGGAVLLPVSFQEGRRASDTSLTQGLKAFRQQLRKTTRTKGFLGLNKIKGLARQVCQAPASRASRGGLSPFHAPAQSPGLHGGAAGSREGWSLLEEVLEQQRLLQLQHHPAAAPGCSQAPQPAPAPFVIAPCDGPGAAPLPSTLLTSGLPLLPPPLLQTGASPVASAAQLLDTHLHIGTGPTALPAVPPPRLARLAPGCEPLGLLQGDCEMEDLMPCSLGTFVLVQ

[17] = target: Serine/threonine-protein kinase SIK1 (Homo sapiens) (UniProt P57059); settings: at 1 µM
[18] = target: Serine/threonine-protein kinase SIK2 (Homo sapiens) (UniProt Q9H0K1); settings: at 0.1 µM
[19] = target: Serine/threonine-protein kinase SIK2 (Homo sapiens) (UniProt Q9H0K1); settings: at 1 µM
[20] = target: T3, Serine/threonine-protein kinase TBK1 (Homo sapiens) (UniProt Q9UHD2); settings: at 0.1 µM;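 further: values are the mean TBK1 inhibition, taken from the GSK PKIS screening data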
T3 sequence (whole entry): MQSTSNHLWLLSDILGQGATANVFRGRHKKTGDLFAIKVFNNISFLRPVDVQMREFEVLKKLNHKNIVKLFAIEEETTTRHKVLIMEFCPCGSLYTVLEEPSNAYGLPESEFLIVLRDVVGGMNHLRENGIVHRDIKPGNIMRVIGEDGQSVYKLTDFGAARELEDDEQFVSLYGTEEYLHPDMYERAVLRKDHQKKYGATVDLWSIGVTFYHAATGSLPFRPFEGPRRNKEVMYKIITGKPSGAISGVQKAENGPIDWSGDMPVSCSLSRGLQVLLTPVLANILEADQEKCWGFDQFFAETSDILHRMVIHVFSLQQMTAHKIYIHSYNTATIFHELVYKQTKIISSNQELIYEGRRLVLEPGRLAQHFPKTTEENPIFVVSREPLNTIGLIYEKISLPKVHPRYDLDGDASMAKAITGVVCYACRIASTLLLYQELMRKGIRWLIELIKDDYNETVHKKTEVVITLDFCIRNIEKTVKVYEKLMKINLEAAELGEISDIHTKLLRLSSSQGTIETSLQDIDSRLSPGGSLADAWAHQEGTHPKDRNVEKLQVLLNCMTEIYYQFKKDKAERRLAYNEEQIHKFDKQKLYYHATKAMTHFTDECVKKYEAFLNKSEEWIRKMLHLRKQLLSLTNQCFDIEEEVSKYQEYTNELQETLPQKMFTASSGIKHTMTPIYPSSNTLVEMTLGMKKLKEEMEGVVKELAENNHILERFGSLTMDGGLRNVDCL

PAS domain-containing serine/threonine-protein kinase (Homo sapiens), sequence (Q96RG2 whole entry, the tested form may be a part, canonical isoform): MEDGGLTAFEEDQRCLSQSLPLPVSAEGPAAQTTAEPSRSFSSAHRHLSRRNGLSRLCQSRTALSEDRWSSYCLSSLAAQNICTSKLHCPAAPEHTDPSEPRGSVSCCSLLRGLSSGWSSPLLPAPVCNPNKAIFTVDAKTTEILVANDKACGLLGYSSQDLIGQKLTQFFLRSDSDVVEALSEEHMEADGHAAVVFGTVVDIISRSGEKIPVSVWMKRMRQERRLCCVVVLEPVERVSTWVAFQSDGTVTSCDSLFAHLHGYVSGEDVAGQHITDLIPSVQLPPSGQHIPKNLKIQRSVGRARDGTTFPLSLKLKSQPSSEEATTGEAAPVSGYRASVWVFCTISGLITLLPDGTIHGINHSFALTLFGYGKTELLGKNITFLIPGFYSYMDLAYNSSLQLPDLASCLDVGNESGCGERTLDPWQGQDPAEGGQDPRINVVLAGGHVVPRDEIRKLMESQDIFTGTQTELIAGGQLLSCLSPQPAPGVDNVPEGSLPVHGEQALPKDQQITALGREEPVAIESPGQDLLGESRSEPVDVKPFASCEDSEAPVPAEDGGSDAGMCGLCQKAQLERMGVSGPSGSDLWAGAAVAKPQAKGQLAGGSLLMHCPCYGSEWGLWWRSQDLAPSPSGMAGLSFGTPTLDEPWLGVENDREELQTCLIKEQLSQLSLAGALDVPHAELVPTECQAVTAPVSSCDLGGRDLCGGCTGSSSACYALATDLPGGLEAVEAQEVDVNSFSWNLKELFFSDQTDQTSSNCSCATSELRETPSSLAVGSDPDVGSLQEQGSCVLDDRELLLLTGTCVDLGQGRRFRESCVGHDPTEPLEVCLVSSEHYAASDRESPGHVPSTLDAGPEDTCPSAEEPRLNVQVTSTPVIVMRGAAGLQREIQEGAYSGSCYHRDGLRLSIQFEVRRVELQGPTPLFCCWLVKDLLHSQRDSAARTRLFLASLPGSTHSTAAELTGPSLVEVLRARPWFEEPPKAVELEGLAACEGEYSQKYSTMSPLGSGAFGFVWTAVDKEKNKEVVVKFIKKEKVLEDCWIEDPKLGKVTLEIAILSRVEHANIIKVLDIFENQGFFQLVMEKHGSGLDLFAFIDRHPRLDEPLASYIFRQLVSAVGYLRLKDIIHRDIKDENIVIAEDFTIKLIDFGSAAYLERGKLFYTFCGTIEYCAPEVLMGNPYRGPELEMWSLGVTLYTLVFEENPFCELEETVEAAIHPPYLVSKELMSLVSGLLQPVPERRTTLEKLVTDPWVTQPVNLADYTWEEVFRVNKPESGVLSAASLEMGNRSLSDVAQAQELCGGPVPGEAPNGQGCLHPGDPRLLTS
Serine/threonine-protein kinase MARK2 (Homo sapiens), sequence (Q7KZI7 whole entry, the tested form may be a part): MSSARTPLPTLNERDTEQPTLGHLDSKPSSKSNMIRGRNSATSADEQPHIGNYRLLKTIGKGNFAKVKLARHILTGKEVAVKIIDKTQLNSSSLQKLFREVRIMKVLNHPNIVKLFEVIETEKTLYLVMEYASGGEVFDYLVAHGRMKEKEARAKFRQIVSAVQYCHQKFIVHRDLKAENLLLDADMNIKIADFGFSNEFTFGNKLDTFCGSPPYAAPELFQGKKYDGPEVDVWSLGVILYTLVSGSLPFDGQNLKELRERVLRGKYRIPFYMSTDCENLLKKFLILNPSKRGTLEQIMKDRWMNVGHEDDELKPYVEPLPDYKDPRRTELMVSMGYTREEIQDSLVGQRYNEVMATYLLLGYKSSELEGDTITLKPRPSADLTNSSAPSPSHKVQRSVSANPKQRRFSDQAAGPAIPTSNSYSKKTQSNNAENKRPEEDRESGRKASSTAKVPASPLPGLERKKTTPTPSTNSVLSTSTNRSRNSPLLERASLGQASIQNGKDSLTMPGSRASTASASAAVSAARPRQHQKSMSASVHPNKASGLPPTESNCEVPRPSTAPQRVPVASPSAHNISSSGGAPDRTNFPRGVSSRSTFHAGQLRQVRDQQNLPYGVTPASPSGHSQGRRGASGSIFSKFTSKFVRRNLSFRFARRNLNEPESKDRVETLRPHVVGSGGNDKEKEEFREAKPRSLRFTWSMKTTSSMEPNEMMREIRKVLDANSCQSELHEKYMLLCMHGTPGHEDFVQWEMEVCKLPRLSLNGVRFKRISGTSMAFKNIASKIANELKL

COc1cc2ncn(-c3cc(O[C@H](C)c4ccccc4Cl)c(C(N)=O)s3)c2cc1OC
inhibition [1]: 17.8%
inhibition [2]: 1.62%
inhibition [3]: 5.27%
inhibition [4]: 3.66%
inhibition [5]: 6.72%
inhibition [6]: 6.57%
inhibition [7]: 12.9%
inhibition [8]: 1.15%
inhibition [9]: 3.93%
inhibition [10]: 0.26%
inhibition [11]: 0.96%
inhibition [12]: 2.36%
inhibition [13]: 12.4%
inhibition [14]: 2.09%
inhibition [15]: 4.22%
inhibition [16]: 12.6%
inhibition [17]: 53.1%
inhibition [18]: 10.9%
inhibition [19]: 24.8%
inhibition [20]: 3.11%

Cc1nn(C)c2cc(N(C)c3ccnc(Nc4cccc(S(N)(=O)=O)c4)n3)ccc12
inhibition [1]: 1.25%
inhibition [2]: -0.56%
inhibition [3]: -0.33%
inhibition [4]: 3.53%
inhibition [5]: 8.04%
inhibition [6]: 2.44%
inhibition [7]: 2.5%
inhibition [8]: 1.18%
inhibition [9]: 0.82%
inhibition [10]: 0.22%
inhibition [11]: 0.81%
inhibition [12]: 0.16%
inhibition [13]: -0.2%
inhibition [14]: 0.87%
inhibition [15]: 1.23%
inhibition [16]: 9.49%
inhibition [17]: 55.3%
inhibition [18]: 7.91%
inhibition [19]: 24.3%
inhibition [20]: 2.88%

CC(=O)Nc1cccc(C#Cc2cncnc2Nc2ccc(OCc3cccc(F)c3)c(Cl)c2)n1
inhibition [1]: -0.36%
inhibition [2]: 1.79%
inhibition [3]: 6.21%
inhibition [4]: 1.84%
inhibition [5]: 3.66%
inhibition [6]: 0.59%
inhibition [7]: 6.86%
inhibition [8]: 1.5%
inhibition [9]: 0.89%
inhibition [10]: 0.58%
inhibition [11]: -0.75%
inhibition [12]: 5.22%
inhibition [13]: 9.04%
inhibition [14]: 0.35%
inhibition [15]: 2.24%
inhibition [16]: -2.62%
inhibition [17]: -1.96%
inhibition [18]: -4.28%
inhibition [19]: -0.46%
inhibition [20]: 1.99%

COc1ccc(-c2coc3ncnc(N)c23)cc1
inhibition [1]: 2.28%
inhibition [2]: -0.15%
inhibition [3]: -1.42%
inhibition [4]: 3.44%
inhibition [5]: 6.53%
inhibition [6]: 4.41%
inhibition [7]: 2.09%
inhibition [8]: 1.29%
inhibition [9]: 1.42%
inhibition [10]: 0.43%
inhibition [11]: 1.01%
inhibition [12]: -0.83%
inhibition [13]: -1.2%
inhibition [14]: 0.93%
inhibition [15]: 0.22%
inhibition [16]: 1.16%
inhibition [17]: 10.4%
inhibition [18]: 5.46%
inhibition [19]: 7.65%
inhibition [20]: -0.45%

Nc1nc(-c2ccccn2)c(-c2ccc3ncccc3n2)s1
inhibition [1]: 1.77%
inhibition [2]: -0.2%
inhibition [3]: -0.49%
inhibition [4]: 0.58%
inhibition [5]: 4.27%
inhibition [6]: 4.79%
inhibition [7]: 5.31%
inhibition [8]: 0.81%
inhibition [9]: 2.21%
inhibition [10]: -0.67%
inhibition [11]: 0.01%
inhibition [12]: 0.6%
inhibition [13]: 2.63%
inhibition [14]: 1.31%
inhibition [15]: 1.64%
inhibition [16]: 4.91%
inhibition [17]: 3.52%
inhibition [18]: 4.07%
inhibition [19]: 4.74%
inhibition [20]: 2.8%

CCN1CCC(CC(=O)Nc2n[nH]c3nc(-c4cccs4)c(Br)cc23)CC1
inhibition [1]: 0.15%
inhibition [2]: -0.58%
inhibition [3]: -1.17%
inhibition [4]: 2.37%
inhibition [5]: 5.36%
inhibition [6]: -4.86%
inhibition [7]: -3.7%
inhibition [8]: 0.1%
inhibition [9]: 3.88%
inhibition [10]: 0.19%
inhibition [11]: 1.48%
inhibition [12]: -0.6%
inhibition [13]: 5.95%
inhibition [14]: -1.45%
inhibition [15]: -0.83%
inhibition [16]: -7.57%
inhibition [17]: -6.71%
inhibition [19]: -4.25%
inhibition [20]: -0.25%

COc1ccccc1Nc1ncc(-c2ccccc2)o1
inhibition [1]: 3.48%
inhibition [2]: -0.06%
inhibition [3]: 1.05%
inhibition [4]: 8.92%
inhibition [5]: 13.1%
inhibition [6]: 5.65%
inhibition [7]: 5.8%
inhibition [8]: 0.63%
inhibition [9]: 1.55%
inhibition [10]: 0.78%
inhibition [11]: 0.53%
inhibition [12]: 0.22%
inhibition [13]: 0.86%
inhibition [14]: 2.09%
inhibition [15]: 1.9%
inhibition [16]: -1.04%
inhibition [17]: 14.1%
inhibition [18]: 1.94%
inhibition [19]: 5.2%
inhibition [20]: 1.18%

COc1cccc(-n2ncc3c(N/N=C/c4cccc(F)c4)ncnc32)c1
inhibition [1]: 2.5%
inhibition [2]: -0.33%
inhibition [3]: -1.6%
inhibition [4]: 5.06%
inhibition [5]: 9%
inhibition [6]: 2.06%
inhibition [7]: 1.7%
inhibition [8]: -0.24%
inhibition [9]: 0.52%
inhibition [10]: -3.26%
inhibition [11]: -2.82%
inhibition [12]: -0.58%
inhibition [13]: -0.78%
inhibition [14]: 0.63%
inhibition [15]: 0.71%
inhibition [16]: 5.56%
inhibition [17]: 11.9%
inhibition [18]: 5.11%
inhibition [19]: 14.4%
inhibition [20]: 1.92%

COc1ccc(-c2ccncc2)cc1C(N)=O
inhibition [1]: 0.17%
inhibition [2]: -0.78%
inhibition [3]: -0.33%
inhibition [4]: 2.55%
inhibition [5]: 3.87%
inhibition [6]: 5.73%
inhibition [7]: 5.45%
inhibition [8]: 0.06%
inhibition [9]: 2.13%
inhibition [10]: -0.49%
inhibition [11]: -0.52%
inhibition [12]: -0.49%
inhibition [13]: 3.33%
inhibition [14]: 1.23%
inhibition [15]: 1.1%
inhibition [16]: 3.59%
inhibition [17]: 9.53%
inhibition [18]: 3.27%
inhibition [19]: 4.53%
inhibition [20]: 2.55%

CCc1cccc(NC(=O)Nc2ccc(Oc3ccc4nc(NC(=O)OC)[nH]c4c3)cc2)c1
inhibition [1]: -0.89%
inhibition [2]: 1.41%
inhibition [3]: 1.44%
inhibition [4]: -0.84%
inhibition [5]: 2.94%
inhibition [6]: 3.07%
inhibition [7]: 3.57%
inhibition [8]: 1.27%
inhibition [9]: 0.49%
inhibition [10]: -0.87%
inhibition [11]: -0.24%
inhibition [12]: 1.1%
inhibition [13]: 3.52%
inhibition [14]: 0.32%
inhibition [15]: 0.96%
inhibition [16]: 2.06%
inhibition [17]: 2.27%
inhibition [18]: 1.99%
inhibition [19]: 0.48%
inhibition [20]: 0.31%

Cc1nnc(-c2ccc(C)c(-c3ccc(C(=O)Nc4cccc(C#N)c4)cc3)c2)o1
inhibition [1]: 0.87%
inhibition [2]: 0.45%
inhibition [3]: 4.14%
inhibition [4]: 2.07%
inhibition [5]: 6.42%
inhibition [6]: 2.78%
inhibition [7]: 4.43%
inhibition [8]: -0.05%
inhibition [9]: 0.66%
inhibition [10]: 0.29%
inhibition [11]: 0.22%
inhibition [12]: 0.95%
inhibition [13]: 2.47%
inhibition [14]: 0.95%
inhibition [15]: 0.82%
inhibition [16]: 3.54%
inhibition [17]: 4.65%
inhibition [18]: 4.14%
inhibition [19]: 3.76%
inhibition [20]: 5.08%

CS(=O)(=O)CCNCc1ccc(-c2ccc3ncnc(Nc4ccc(OCc5cccc(F)c5)c(C(F)(F)F)c4)c3c2)o1
inhibition [1]: -0.27%
inhibition [2]: -0.62%
inhibition [3]: 0.4%
inhibition [4]: 5.41%
inhibition [5]: 4.1%
inhibition [6]: 4.72%
inhibition [7]: 4.64%
inhibition [8]: 1.03%
inhibition [9]: 1.08%
inhibition [10]: 0.19%
inhibition [11]: 0.66%
inhibition [12]: 0.74%
inhibition [13]: 0.16%
inhibition [14]: 1.63%
inhibition [15]: 2.16%
inhibition [16]: 0.39%
inhibition [17]: 9.67%
inhibition [18]: 2.19%
inhibition [19]: 10.8%
inhibition [20]: 1.68%

COc1cc2ncn(-c3cc(OCc4ccccc4Cl)c(C(N)=O)s3)c2cc1OC
inhibition [1]: 6.01%
inhibition [2]: -0.4%
inhibition [3]: -0.88%
inhibition [4]: 3.72%
inhibition [5]: 5.84%
inhibition [6]: -0.8%
inhibition [7]: 1.21%
inhibition [8]: 0.77%
inhibition [9]: 2.71%
inhibition [10]: 1.11%
inhibition [11]: 4.79%
inhibition [12]: 1.01%
inhibition [13]: 8.63%
inhibition [14]: -0.46%
inhibition [15]: 0.67%
inhibition [16]: -2.01%
inhibition [17]: 28%
inhibition [18]: 2.69%
inhibition [19]: 26.6%
inhibition [20]: 3.64%
